From the supplement of paper PMC3334620
Whole data set: some 33,000 sequences, median “E-score (-0.5 to 0.5)” near -0.0014, cut for the highest 2% near 0.25. The entries come from a sample that favours the highest values as a whole.

target: T1, Cad1 (UniProt P24813); assay: PBM E-score (8-mer binding enrichment) (E-score (-0.5 to 0.5)); higher = stronger / more preferred TF binding; conditions: protein concentration: 100 nM; construct: GST-full length
T1 sequence: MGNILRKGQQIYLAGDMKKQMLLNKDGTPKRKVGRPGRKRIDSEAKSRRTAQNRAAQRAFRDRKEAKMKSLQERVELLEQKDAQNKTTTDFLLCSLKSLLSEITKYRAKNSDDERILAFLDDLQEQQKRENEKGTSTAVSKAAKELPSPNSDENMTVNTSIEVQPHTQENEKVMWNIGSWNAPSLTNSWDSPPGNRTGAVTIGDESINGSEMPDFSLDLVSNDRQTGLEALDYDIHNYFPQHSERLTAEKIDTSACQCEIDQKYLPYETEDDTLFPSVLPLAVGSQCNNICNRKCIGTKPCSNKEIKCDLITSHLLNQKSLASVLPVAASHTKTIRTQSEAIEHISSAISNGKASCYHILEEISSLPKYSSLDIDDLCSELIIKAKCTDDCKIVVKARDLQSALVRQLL
How it was run: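 PURExpress in vitro transcription/translation supplied GST-tagged yeast transcription factors, either full-length or DNA-binding domain. Applied at about 100-200 nM to universal all-10-mer Agilent arrays double-stranded by primer extension, the bound protein was detected with fluorescent anti-GST. E-scores, modified Wilcoxon-Mann-Whitney statistics, were given by the Universal PBM Analysis Suite to ungapped eight-base words pooled with their reverse complements after masliner normalisation.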

Sequence	PBM E-score
ATTGTCAG	0.306
CAATTTTA	0.27
CTCCGGAC	0.00021
GCCGCAAC	0.0201
AATTAGTG	0.316
AGAGCGAG	-0.0569
ATTAGCAA	0.304
GTACGTGA	0.0217
GTAATTAC	0.33
ATGAATCA	0.0957
AAATTTTC	0.0644
ATCGTGCC	0.102
TCCCGCGA	0.0875
ACACCCTG	-0.133
CTGCTTAC	0.276
AGGTAAAC	0.105
ATCCAACC	-0.0228
AGTGTAGC	-0.0088
AATTTGCG	0.173
ACAATAGA	-0.144
CTGTTGGC	-0.202
CGTAATCA	0.336
CACAGCGA	0.133
GTAATCCA	0.277
GTTACGTA	0.0792

Sequence	PBM E-score
ATTATGTA	0.311
CCACGTGC	0.00023
CATGCGCA	0.116
AATGGTGC	-0.131
AACACGTG	0.217
CTAAGACC	-0.0662
GGCTGACA	0.313
CAACGCGG	0.0152
ATTACACG	0.0358
AGCACTAC	-0.0732
TTCAAAAA	-0.0855
ATGATTAA	0.32
CACATATA	0.0867
TAAGCACA	0.295
ATGGCCAC	-0.21
GCTACTAA	0.0213
CATAGCGA	0.051
CTCGCCAC	-0.0198
TGCTAGCA	0.263
CCCCTGCA	-0.246
ATGGCCTG	0.0685
GTAGATCA	0.0116
AACCCCTC	-0.319
AACCAGTG	-0.0556
AACTAATC	0.179

Sequence	PBM E-score
TAGTAATA	0.371
ACTCGCAT	0.101
CGATATTC	0.173
TCACGTGA	0.125
ATACGTAC	-0.0354
AGTATATG	0.0763
ATTAGATA	0.211
CACACAGC	0.107
CGAAAATC	0.259
CATATCGC	0.0925
AGCCCATA	-0.0468
ATGAGGAC	-0.0183
GCTTTGAA	0.108
CGAGCTTA	0.214
ATTTGAAA	0.251
ATCGATGA	0.13
CAATATAG	0.101
CGTATTAG	0.165
ACTTAGTA	0.213
CTAATATA	0.239
AGAACGCG	0.0894
ACTAACAT	0.255
TCGCGAAA	0.168
GCCAGGGA	-0.103
ATAATCCA	0.252

Sequence	PBM E-score
AATTAATA	0.432
CAGTTACA	-0.00475
ATTGCCTG	0.0283
ACCTCGGG	-0.173
TAAGCTGA	0.208
CAGTGGAA	-0.0557
AGCCGCAT	-0.0263
CATTCGTC	0.0375
CGACCCGC	0.0365
AGCTGACA	0.192
AGGACACC	0.00026
ACCTAATA	0.137
AGTTCATC	0.0446
CGCTACTA	0.276
TTACTAAA	0.374
ACTGTAGC	-0.136
AATGTAAC	0.0359
AAATGATC	-0.133
ATGAAAAA	0.27
TGCGAAAA	0.266
CGTTCTGA	-0.16
ATTCCCGA	-0.241
CCTGGGGC	-0.343
CACGGATA	0.22
AACGCGCG	0.282

Sequence	PBM E-score
AATATCCG	0.265
GATGCAGA	0.146
GCATCCCA	-0.303
ACTTACTA	0.184
AGCACACT	-0.0625
CATTAATA	0.297
AGTCCTAC	-0.0257
GTTTGCAA	0.0869
GTACGCAA	0.0953
GATATTCC	0.0127
AGCGCCAA	-0.0679
AATATTAA	0.281
AGCGATGG	-0.0366
ACTTATCA	0.116
AATTACTC	0.239
CGAAAACG	0.0757
ATGTAAGG	0.0288
CCAATTGA	0.0388
GTTCGTAA	0.119
AACTCCGT	0.0805
ATAATACC	0.215
AAAGTCGC	0.124
CAACATCG	0.0708
CTAATTAC	0.199
AACGATAT	0.271

Sequence	PBM E-score
ACCAAAAT	0.0849
CGGACGAC	-0.0294
AATTTTGG	0.149
ACACCGCC	0.0284
GAGCTAGA	-0.178
CAGTCTGA	0.0314
CGTAGTAC	-0.00804
ATTAGATG	0.263
CGACCGAG	-0.0641
ATGTAACC	-0.0284
AAAATTGT	0.167
GGGTCTAC	-0.0723
ATTATATG	0.211
ACACAGCG	0.251
GACTAAGC	0.228
AGGGCACA	-0.116
CGATCACA	0.204
AGACCGGA	-0.062
AGAATTCG	0.051
CCCTTGAC	-0.197
ATATAATG	0.0839
AGTATCTC	0.178
AGGCAGAG	-0.0635
GTTTACTA	0.195
GACAAAGA	0.276

Sequence	PBM E-score
CAACGCGC	0.311
ATAGTTCA	0.0339
TTAATAAA	0.389
GCTTACAA	0.308
CAATATTC	0.0508
CACTTCCC	-0.118
AAACAAAA	-0.0143
CAACATAG	-0.073
ATCTAGGC	-0.102
AGTAATAC	0.21
ACGAATAA	-0.0279
AATTAGTC	0.346
AATCTGGC	-0.102
ATTCGTAA	0.26
CAATATAC	0.0244
TCTAAAAA	-0.0235
TATTAAGA	0.0149
CAACGCGA	0.157
AAACAATT	0.114
CAAATGGA	0.0716
CGTCGCGA	0.111
AGCTCGCG	0.262
AGCAACCA	0.0389
CGAGGTGC	0.142
GAACGAAA	-0.0129

Sequence	PBM E-score
ACGGAACA	0.0866
GTATATAC	-0.0771
GATAAGCA	0.154
CAGGTCTC	-0.164
GACTCAAA	-0.0319
GCTCAGCC	-0.143
AGACCACA	-0.0838
ACAGCTAT	-0.0503
AACTTGAG	-0.154
AGTACGCA	-0.129
AACTAGCC	-0.0573
CATTATAA	0.104
AGTGATGC	-0.0338
CCGACCTC	-0.0414
ACGTAAGC	0.287
GCACGTGA	0.0273
ACGTTTGA	0.0358
ATCCCAAT	-0.122
AATAAGAA	0.252
ATCGTGCA	0.166
ATAAGGGG	-0.0559
AATATTAG	0.213
GAATGGTC	-0.0781
CCAGCCCG	-0.102
AGACGTCA	-0.096

Sequence	PBM E-score
TGTCCGAA	0.266
AATAATAA	0.305
GCAATTGC	0.33
TGTTGCAA	0.228
ATCGCGAC	0.195
ACTTACGG	0.0069
ACTATTTG	0.101
TATCATGA	0.16
CTGCTGAC	0.275
GGCATGCC	0.00621
CGCACTAC	0.0013
AGATCACA	-0.0498
CTCTATAC	0.0205
CCCACCCC	0.0432
ACTGATTC	-0.0134
AACGTAAC	-0.00693
ACGCGGCC	-0.0773
GATTAAAC	0.0432
CGCTGTAG	-0.0927
CTGTCACA	0.0656
AAGCGCGG	-0.0419
ATGTCAGC	0.315
CAGCAACA	0.186
CTGAAGTC	-0.0337
GTTTATTA	0.293

Sequence	PBM E-score
ACTTACAC	-0.0153
ATAAGCGA	0.287
CTAGTTGC	0.0214
AACGAGCA	-0.0102
ACGAATAT	0.268
AGTGTCTG	0.15
GACTATCC	-0.0732
ATTTGATG	0.148
ACGGACCT	-0.0269
ACGTAAGA	0.199
CAACCGCC	-0.23
CTCTAGTC	-0.388
AGACGCAC	0.0398
CTCAGCAC	0.0326
CATAGCAC	-0.0299
AGATTACC	0.107
GAATGATA	0.223
CTACGGCC	-0.0892
GGAGCGTA	0.0102
AATCGCGT	0.107
TACCGCGA	0.172
ATACTCTG	0.0457
TACTAGAA	0.0443
AATCGCGC	0.327
TCTTAACA	0.0995

Sequence	PBM E-score
CAATTCCA	-0.0425
ATACCATG	-0.0699
ACACGCGT	0.258
CCGATTGC	0.25
GGCCGTTA	0.0668
ATTAATTA	0.263
TACATATA	0.252
AGCGATCG	0.216
GAACTTAA	0.116
CCAATTGC	-0.114
ACTATATC	0.109
AATTATCT	0.282
CTTGGTAA	0.0981
CCGTAATC	0.143
ATCCGTAC	0.177
ACATATAT	0.155
CAGAGGGC	-0.213
AACGCGAG	0.115
CCGCGCGG	0.417
AACCTGCG	-0.142
CAATTCGA	-0.0688
AAGAGTCG	0.0695
AATCAGCC	0.0909
ATGACAAA	0.414
AGATCAAT	-0.021

Sequence	PBM E-score
ATAAATAA	0.239
AAATAAAT	0.314
CCGCGCAA	0.0795
AAGTCTAG	-0.155
ATCGTAAG	-0.0168
ATAATCGA	0.146
GCAATCCA	0.0441
TCTGAACA	0.184
GCCTCAGC	-0.0857
GGCTTAAC	0.0615
GTCATGAC	0.288
ATTTATAA	0.341
TGGAGAAA	-0.151
ATTAATTG	0.313
CCGTATTC	-0.0178
ACTACTGC	-0.0336
GTTGGAGA	-0.0985
ATCGATCG	0.188
GAACCTGC	-0.018
ACGATCGA	0.254
AGGAAGTC	-0.225
GAGTTGAC	-0.0116
CGCGCAGA	0.287
AGGATCCC	-0.144
CATAAACC	-0.0325

Sequence	PBM E-score
AAAGTCAT	0.074
CGCTAGCA	-0.0293
GCGCGCTA	0.326
AGGTAAAT	-0.00978
CGAAAAGC	-0.143
CACGACTA	-0.148
CATCTGGA	-0.165
ACGAAATA	0.201
GATTAATC	0.355
AAACTCAA	0.163
ACAAACAC	0.262
AATCATGA	0.317
ATAATCAA	0.157
ATGATATA	-0.027
AATATTAC	0.347
CATACATA	0.161
CCGCCGTC	0.117
CAACCGCA	0.066
ACAGAAAC	0.116
ACTAATTA	0.377
AAGTTGAG	0.0317
GAATCCAA	-0.0184
CAAGCACG	0.152
CTGTGACA	0.209
ATAAGCGG	0.0934

Sequence	PBM E-score
AAAAGAAT	0.257
ACTCCGTA	-0.228
ACAGACAA	0.29
TAGAGTCA	-0.321
AATCGATG	0.271
GGTGAAAC	-0.0742
ACGTAGGG	-0.284
GGCACACC	-0.298
ACGAATTA	0.0763
GCCTGAGA	-0.169
CGCGAAGA	0.273
CAATACCG	-0.0276
CATCAAGA	0.0115
CGAACAAA	0.28
AGCTAGTG	-0.0897
CTGACAAG	0.101
TGCATACA	0.0433
ATGACTAA	0.377
CAACCGCG	0.297
